From PubChem
An excerpt weighted towards active compounds, which were near 4.2% of everything screened.
V-ATPase pHluor = regulators of yeast V-ATPase proton transport | S. cerevisiae, pHLuorin cytosolic pH fluorescence | response, % at 10 µM | 350,000 compounds, 0.37% hits | AID 504577; in the data active = response mostly above about 7.3%, no sharp cut-off; inactive = mostly below about 5.4%; note: actives read high
tim10-1 inh = inhibits growth of tim10-1 mutant yeast. S. cerevisiae tim10-1 ts strain growth, BacTiter-Glo, 24 h. 330,000 compounds, 2.2% hits. inhibition, % at 20 µM. AID 463190;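 active = inhibition of at least 40%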;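 note: mutant grown at 25 °C; 0% = DMSO wells with yeast and 100% = wells holding no yeast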
TIM10 inh = inhibits growth of TIM10 yeast strain. S. cerevisiae TIM10 strain growth, BacTiter-Glo luminescence, 24 h. inhibition, % at 10 µM. 330,000 compounds, 1.4% hits;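 active = inhibition of 40% or more at the single tested concentration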;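 note: wild-type TIM10 isogenic control strain grown at permissive 25 °C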
NALP3 yeast inh = NALP3 inhibition in yeast; Yeast reconstituted NLRP3/ASC/caspase-1, beta-gal luminescence, 24 h; inhibition, % at 10 µM; 330,000 compounds, 0.39% hits; AID 2825;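 active = inhibition of 50% or more; inactive = inhibition below 50%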;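 note: plate controls were induced DMSO wells for no effect and uninduced yeast grown without galactose for full effect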
tim23-1 inh = inhibits growth of tim23-1 mutant yeast; S. cerevisiae tim23-1 growth, BacTiter-Glo luminescence, 24 h; inhibition, % at 20 µM; 330,000 compounds, 1.3% hits; AID 463212;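 active = growth inhibition of the mutant yeast at or above 50%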;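 note: temperature-sensitive mutant grown at 25 °C; plate controls were DMSO-treated mutant yeast for no effect and medium wells lacking yeast for full effect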
NALP1 inh = NALP1 inhibition; S. cerevisiae NALP1/ASC/caspase-1 growth, X-gal OD620, 72 h; inhibition, % at 10 µM; 280,000 compounds, 0.61% hits; in the data active = inhibition mostly above about 24%, no sharp cut-off; inactive = mostly below about 32%
tim10-1 confirm = confirmation of tim10-1 mutant yeast growth inhibitors | S. cerevisiae tim10-1 ts strain growth, BacTiter-Glo, 24 h | inhibition, % at 20 µM | shares compounds with tim10-1 inh | 7,400 compounds, 56% hits | AID 463213;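 active = inhibition of yeast growth at or above a set limit in either of two repeat tests at 20 µM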;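 note: tim10-1 mutant grown at permissive 25 °C to find synthetic lethal compounds; 0% = DMSO yeast wells and 100% = medium wells without yeast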
Active calls of the source: *; · = no result given.

SMILES	V-ATPase pHluor	tim10-1 inh	TIM10 inh	NALP3 yeast inh	tim23-1 inh	NALP1 inh	tim10-1 confirm
O=C(Nc1ccc(C(F)(F)F)cc1)C1CCN(c2cnccn2)CC1	-1	41*	10	13	28	18	2
CCCn1c(SCC(=O)Nc2nonc2C)nnc1-c1ccoc1C	-1	7	8	-5	9	3	·
O=C(c1cn(-c2ccccc2)nc1-c1cccnc1)N1CCCC(C(F)(F)F)C1 (configuration not stated)	3	1	-1	1	13	·	·
O=S(=O)(NC1CCSc2ccccc21)c1ccc(Cl)nc1 (configuration not stated)	-5	21	-5	21	21	9	·
O=C(C[n+]1ccccc1)Nc1ccccc1C(F)(F)F	-2	-9	2	16	-7	0	·
O=C(Nc1cc(Br)c(O)c(Br)c1)c1cccc(NC(=O)c2ccco2)c1	-1	-21	-14	24	-5	16	·
Cc1ccccc1CSCCNC(=S)Nc1ccccc1	-7	45*	26	41	12	-7	24
COc1ccccc1-c1cc(C(=O)NCc2ccccc2)no1	0	44*	27	18	41	-1	26
CCc1nn(CCCC(=O)N2CCN(c3cccc(C)c3C)CC2)c(=O)c2cc3occc3n12	-1	54*	27	34	38	14	21
O=S(=O)(c1ccc(Br)c2nsnc12)N1CCOCC1	-2	-8	0	-4	6	30	·
Cc1ccccc1N1CCN(c2ccccc2NC(=O)/C=C\C(=O)O)CC1	3	·	·	·	·	·	·
COC(=O)CN1C(=S)N(c2ccc(OC)cc2)C(=O)/C1=C/c1ccc(OC)cc1	-1	50*	27	-18	39	-20	37*
CNCc1ccccc1Sc1cccc2ccccc12	-4	41*	35	6	21	37	18
C=CCN(CC=C)c1nc2ccccc2nc1C(C#N)C(=O)OC(C)C (configuration not stated)	-2	45*	32	10	49	7	38*
COCCn1nnnc1C(CC(C)C)N1CCN(c2nc3ccccc3s2)CC1 (configuration not stated)	-2	44*	25	16	37	5	32*
CN1/C(=C\C(=O)c2ccco2)c2ccccc2CC1(C)C	1	47*	1	9	30	22	16
COc1cccc(C(=S)N2CCOCC2)c1OS(=O)(=O)c1ccc(Cl)cc1	3	32	5	4	23	11	·
Cc1ccc(C2C(C#N)=C(N)Oc3n[nH]c(-c4cccs4)c32)s1 (configuration not stated)	-3	46*	37	14	43	4	31
Cc1ccc(SCC2(O)CCN(S(=O)(=O)c3ccc(Cl)cc3)CC2)cc1	-1	41*	31	24	26	12	25
O=C(Nc1cccc(C(=O)N2CCN(c3cccc(Cl)c3)CC2)c1)c1ccccc1	-2	48*	36	10	31	17	37*
c1ccc(-c2nc(CSc3n[nH]c(-c4cccs4)n3)cs2)cc1	2	42*	37	27	39	16	34*
C=CCn1c(-c2ccccc2OC)n[nH]c1=S	-4	12	6	16	9	35	·
CC(=O)O[C@H]1CC(C)(C)C(=C=C/C(C)=C/C=C/C(C)=C/C=C/C=C(C)/C=C/C=C(\C)C(=O)C[C@@]23O[C@]2(C)C[C@@H](O)CC3(C)C)[C@](C)(O)C1	·	18	8	8	18	-1	·
O=c1[nH]c2cc3ccccc3cc2nc1C(F)(F)F	3	42*	17	-21	6	8	-9
CC(Cc1ccccc1)NC(=O)CN1C(=O)c2ccccc2S1(=O)=O (configuration not stated)	0	-19	-2	14	1	2	·
SMILES	V-ATPase pHluor	tim10-1 inh	TIM10 inh	NALP3 yeast inh	tim23-1 inh	NALP1 inh	tim10-1 confirm
CC(Sc1nc(N)cc(N)n1)C(=O)Nc1ccc(N2CCOCC2)cc1 (configuration not stated)	-2	-1	-1	3	-5	·	·
O=C(CNC(=O)C1COc2ccccc2O1)Nc1ccc(F)c(F)c1 (configuration not stated)	-6	-1	7	-8	8	·	·
CCC(C)OC(=O)C[N+](C)(C)CCOC1CC2CCC1(C)C2(C)C (configuration not stated)	-2	41*	2	4	10	14	-4
CC(C)(C)n1nnnc1C(c1ccccn1)N(Cc1ccccc1)Cc1ccc(Cl)cc1 (configuration not stated)	2	50*	39	5	32	9	31*
NC1=NS(=O)(=O)NC1c1ccc(F)cc1 (configuration not stated)	0	0	10	3	9	1	·
COc1ccccc1C(=O)Nc1nnc(S(=O)(=O)N2CCCCC2)s1	-2	48*	19	18	44	12	14
CC(C)CCN(C(=O)Nc1ccccc1)C(C)c1cccs1 (configuration not stated)	1	43*	23	5	34	49	31*
O=C(Nn1c(SCc2ccc(F)cc2)nc2ccsc2c1=O)c1ccccc1	2	40*	20	-6	26	34	19
C/C(=N\NC(=O)c1cccc(C)c1O)c1ccc(NC(=O)Cc2ccccc2)cc1	-2	-19	-20	9	-9	4	·
CCCC1=C/C(=C/c2ccc(-c3ccccc3OC)o2)C(=O)O1	-2	28	17	5	23	30	·
O=C(Nc1c(F)cccc1F)C1CCN(C(=O)c2cccs2)CC1	2	4	-16	11	-3	19	·
O=C(c1cc(-c2ccc(O)cc2)on1)N1CCN(c2ccccc2)CC1	-1	28	21	16	42	16	·
C/C(=N\Nc1nc(N2CCCCCC2)nc(N2CCCCCC2)n1)c1ccccc1	-9	40*	40	19	36	5	28
N#Cc1ccccc1NC(=O)CSc1nnc(-c2ccccc2O)n1-c1ccccc1	0	42*	12	5	23	2	16
COc1ccccc1NC(=O)CSC1CC(=O)N(c2ccc3c(c2)OCO3)C1=O (configuration not stated)	2	47*	20	25	31	31*	45*
Cc1ccc(-c2nc(NCc3cccnc3)c3ccccc3n2)cc1	0	46*	11	18	38	15	30
Cc1sc(N2CCN(S(=O)(=O)c3ccc4c(c3)NC(=O)CO4)CC2)nc1-c1ccccc1	1	47*	11	11	-1	0	-20
CC(C)(C)c1nn(-c2ccccc2)c2[nH]c(=O)c(CNCc3ccco3)cc12	4	36	23	12	38	-5	·
CCOCCOC(=O)c1cccc(NC(=O)OCC)c1	3	30	13	24	35	10	·
COc1c([N+](=O)[O-])cc(C(=O)NNC(=O)c2ccc(C)cc2)cc1[N+](=O)[O-]	0	-8	-10	25	-1	-14	·
